High-throughput results from PubChem BioAssay.
Most compounds without a hit are left out; they make up all but 0.86% or so of the library.
AmpC no deterg – inhibitors of E. coli AmpC beta-lactamase without detergent | P00811 | AmpC nitrocefin hydrolysis, absorbance 480 nm, 0.0001% Triton | Potency, µM (top dose mostly 57.1 µM), without a hit: at the highest dose activity change, negative = inhibition, hits mostly inhibitors | hit rate 0.52% among 330,000;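 also: plate controls were no compound for no effect and no enzyme for full effect; nearly all actives have a fitted effect of over 20% in size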
Target sequence (P00811 whole entry, looked up): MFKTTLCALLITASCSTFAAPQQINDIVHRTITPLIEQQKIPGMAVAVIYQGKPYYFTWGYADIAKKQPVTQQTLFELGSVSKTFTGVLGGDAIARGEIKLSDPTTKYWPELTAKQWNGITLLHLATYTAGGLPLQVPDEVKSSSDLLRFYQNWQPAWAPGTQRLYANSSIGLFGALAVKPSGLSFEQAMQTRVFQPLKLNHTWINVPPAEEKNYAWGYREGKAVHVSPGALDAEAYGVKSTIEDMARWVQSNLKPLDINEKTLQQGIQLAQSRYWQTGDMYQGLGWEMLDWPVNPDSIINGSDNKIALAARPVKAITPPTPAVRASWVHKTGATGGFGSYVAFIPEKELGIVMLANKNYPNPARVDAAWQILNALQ
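AmpC (5.3 nM in the dispensed reagent) in 20 mM phosphate pH 7.0 with 0.01% (detergent screen) or 0.0001% Triton X-100 was preincubated with compounds for 15 min at room temperature. Nitrocefin was then added from an 800 uM solution, and hydrolysis was followed at 480 nm.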
AMA1-RON2 inh – disrupts binding of P. falciparum AMA1 to RON2; Potency, µM (doses to about 58.2 µM), for inactives: at the top dose activity change, negative = inhibition, hits mostly inhibitors; AID 720542; AlphaScreen AMA1-biotinylated RON2 peptide binding; hit rate 0.2% among 360,000;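 also: 0% = vehicle wells and -100% = peptide control; nearly all actives have a fitted effect of over 45% in size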
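AMA1 (3D7) with his tag at 25 nM final met compounds first, then biotinylated RON2 peptide at 25 nM; detection used donor plus acceptor beads, 10 µg/mL apiece, read by AlphaScreen after 30 min at room temperature.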
AmpC detergent – AmpC beta-lactamase inhibition with detergent present | P00811 | AmpC hydrolysis of nitrocefin, absorbance 480 nm, 0.01% Triton | Potency, µM (titrated, usually from 114 µM), without a hit: at the highest dose activity change, negative = inhibition, actives largely listed as inhibitors | hit rate 0.041% among 370,000 | AID 485294;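 also: 0% = no-compound wells and -100% = no-enzyme wells; nearly all actives have a fitted effect of over 25% in size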
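AmpC (5.3 nM in the dispensed reagent) in 20 mM phosphate pH 7.0 with 0.01% (detergent screen) or 0.0001% Triton X-100 was preincubated with compounds for 15 min at room temperature. Nitrocefin was then added from an 800 uM solution, and hydrolysis was followed at 480 nm.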
NS1 function inh – blocks influenza NS1 protein function; Potency, µM (top dose mostly 46.1 µM), for the others: top-dose activity, positive = more growth; hit rate 0.4% among 270,000; calls by dose curve; also: actives are rising curves; nearly all actives have a fitted effect of over 50% in size
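Recovery from NS1-induced slow growth read by OD600 in budding yeast switched to galactose assay medium (pH 6.0, -URA) at 1:100 dilution. Compound 23 nl per well; the matching strain lacking NS1 serves as control.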
The depositor's hits bear a star; ? = inconclusive; . = no result given; [ ] = remark or other dose. Unless noted, calls follow the shape of the dose curve; as a rule, active = well fitted curve in the direction sought with a large enough effect; inconclusive = small, poorly fitted or top-dose-only effect, or another doubt; inactive = no such curve, though single readings can be large; an effect the other way counts as inactive or inconclusive. Potency is read from the fitted curve at half-maximal effect.

SMILES | AmpC no deterg | AMA1-RON2 inh | AmpC detergent | NS1 function inh
CC1Cc2nc(SCC(=O)N3CCN(c4ccccc4)CC3)n(CCc3ccccc3)c(=O)c2S1 (stereo not given) | 3.5µM* | -24% | -12% | ?
Cc1nnc(NC(=O)c2c(F)cccc2F)s1 | 18µM* | -6% | -15% | 2%
O=C1NC(=O)C2(CCCCC2C2CCCCC2)N1 (stereo not given) | . | 0% | . | .
O=C(N/N=C(\CC(=O)c1cccs1)C(F)(F)F)c1cccnc1 | -4% | 87% | 6% | 13%
CSCCC(NC(=O)c1ccco1)C(=O)NCC1CCCO1 (stereo not given) | -10% | 0% | -6% | .
CCOC(=O)c1noc2ncnc(Nc3ccc(F)cc3F)c12 | . | . | 1% | .
COC(=O)c1cc(=O)n(CCc2ccccc2)c(=Nc2ccc(F)cc2)s1 | 0.71µM* | -19% | -15% | -2%
Cc1ccc(NC(=O)c2ccc(COc3ccccc3Cl)o2)cc1 | . | . | -8% | .
CCc1c(C(=O)N/N=C/c2cn[nH]c2-c2ccc(F)cc2)csc1C | 16µM* | 10% | ? | -7%
CN(C)c1ccc(Cc2cc3c(O)ccc(O)c3cc(Cc3ccc(N(C)C)cc3)c2=O)cc1 | . | 11µM* | . | .
Cc1ccc(S(=O)(=O)N(C)C)cc1-n1c(SCC(=O)Nc2ccccc2)nc2ccccc2c1=O | 20% | -2% | -6% | ?
O=C(N/N=C/c1ccoc1)c1ccccc1Br | -26% | -3% | -6% | -3%
COc1ccc(-n2c(COc3ccc(Cl)cc3)nnc2SCc2ccc(C#N)cc2)cc1 | -10% | -8% | ? | 9%
Cc1cc(Cl)ccc1OCC(=O)N1CCC(c2nc3ccccc3o2)CC1 | . | . | 23% | .
Cc1ccccc1NC(=S)NC(=O)/C=C/c1ccco1 | 5.6µM* | 23% | -3% | 27%
Cc1nnc(NC(=O)c2cccc(F)c2)s1 | 1% | -1% | -1% | -10%
COc1ccccc1NC(=O)CSc1sc2c(O)cc(=O)[nH]c2c1C#N | -39% | -21% | -1% | 28%
CN(C)c1ccc(C(=O)c2ccc(O)cc2O)cc1 | -30% | ? | -3% | 24%
COc1ccc(NC(=O)CSc2nnc(-c3ccncc3)n2-c2ccccc2)cc1 | . | . | 2% | .
CC1(C(=O)Nc2ccc3ccccc3c2)CCC(=O)N1CCc1c[nH]c2ccccc12 (stereo not given) | . | -24% | . | .
Cc1cc(C)n(C(=O)/C(C#N)=N/Nc2cc(Cl)cc(Cl)c2)n1 | -58% | -2% | ? | .
Cc1ccc(NC(=O)CCC(=O)N/N=C/c2coc3ccc(F)cc3c2=O)cc1 | . | 92% | . | .
Nc1ccc2c3c(ccc([N+](=O)[O-])c13)CC2 | . | 28µM* | . | .
O=C1NC[C@H](Cc2ccc(O)cc2)N(C[C@H]2CCCN2C[C@H](Cc2ccc(O)cc2)N2C[C@H](Cc3ccc(O)cc3)N(CCc3ccccc3)C(=O)C2=O)C1=O | . | 32µM* | . | .
Cc1cccc(NC(=S)N=Nc2c(O)[nH]c3ccccc23)c1 | 32µM* | 6% | ? | 11%
SMILES | AmpC no deterg | AMA1-RON2 inh | AmpC detergent | NS1 function inh
Cc1ccccc1N1CC(C(=O)Nc2nnc(SCC(=O)Nc3nccs3)s2)CC1=O (stereo not given) | 28µM* | 23% | 6% | 23%
Cc1nn(C(C)C(=O)NC(C)CCc2ccccc2)c(=O)c2cc3occc3n12 (stereo not given) | 36% | 16% | 0% | ?
C[C@@H]1CN([C@@H](C)CO)C(=O)c2cc(NC(=O)C3CC3)ccc2O[C@@H]1CN(C)C(=O)NC1CCCCC1 | 153% | 16% | . | .
O=C(NNS(=O)(=O)c1ccc(Cl)cc1)c1cc(-c2ccccc2)nc2ccccc12 | 28µM* | 53% | -5% | 2%
O=C(CNc1ccc2c(c1)OCO2)N/N=C\c1cn(Cc2ccc(F)cc2)c2ccccc12 | -38% | . | -15% | 13µM*
COc1cccc2c1cc1c(=O)n(CC(=O)NCCCN3CCCCC3)nc(C)n12 | -9% | 5% | -6% | 10%
CN1CCc2cccc3c2[C@H]1Cc1ccc(O)c(O)c1-3 | -48% | 10µM* | ? | -14%
Cc1ccc(C(=O)O)cc1-c1ccc(/C=C2\SC(=O)N(CC(=O)Nc3ccccc3)C2=O)o1 | -28% | ? | 56µM* | 17%
Cc1ccn2c(=O)nc(SCC(=O)NCCc3ccccc3)nc2c1 | 32µM* | 0% | ? | .
CC(=O)n1cc(/C=N/NC(=O)c2cccc(O)c2)c2ccccc21 | 11µM* | 79% | -9% | 2%
O=C(c1cc2ccccc2oc1=O)N1CCN(c2ccc(N3CCOCC3)nn2)CC1 | 0.14µM* | 7% | ? | -5%
CC1=CCC2C(=O)N(c3ccc4ccccc4n3)C(=O)C2C1 (stereo not given) | 0.14µM* | -2% | 0% | 0%
Cn1c2ccccc2c2cc(/C=N/NC(=O)c3cc(O)ccc3O)ccc21 | -57% | -28% | -1% | 10%
COc1ccc(N2c3ccccc3CN(Cc3ccccc3)CC2Cc2cc(OC)c(OC)c(OC)c2)cc1 (stereo not given) | . | 11µM* | . | .
COc1ccc(Nc2nc(-c3ccccc3O)nc3ccccc23)cc1 | 2µM* | -16% | 0% | -3%
Cc1cc(O)c(C=O)c2c1C(=O)Oc1c(CO)c(O)c3c(c1O2)C(O)OC3=O (stereo not given) | -41% | 1.1µM* | 50µM* | 13%
COc1cc(/C=N/NC(=O)c2ccc(COc3cc(C)ccc3C(C)C)cc2)cc(OC)c1O | -21% | 20%[2.32 µM] | 3% | 27%
COCCCN(C(=S)NC(=O)c1ccc(Br)cc1)c1c(N)n(Cc2ccccc2)c(=O)[nH]c1=O | 5.6µM* | 84% | -2% | .
Cc1cccc(NC(=O)C2C3CCC4C(CCC32)C4(Cl)Cl)c1 (stereo not given) | 32µM* | -4% | -1% | 3%
CC1=NN(c2ccc(S(=O)(=O)O)cc2C)C(=O)C1 | -13% | 8% | -8% | 3%
Cc1cc(C(=O)N/N=C/c2cc(Br)cc([N+](=O)[O-])c2O)c2ccccc2n1 | -52% | 35µM* | -11% | -40%
CN(c1ccc(OCC(=O)OCC(=O)NCc2ccco2)cc1)S(=O)(=O)c1ccc2ccccc2c1 | 5% | -4% | 6% | 4%
c1ccc(N2CCN(Cc3nnc(-c4ccc5c(c4)OCO5)o3)CC2)cc1 | . | . | 13% | .
O=C(NCc1ccco1)C1CCN(c2nnc(-n3cccc3)s2)CC1 | 0.79µM* | -5% | 4% | -17%
O=C(NC1CC1)C(=O)c1c(-c2ccccc2)[nH]c2ccccc12 | -14% | 4% | ? | 7%
